Gal4-VP16 FLuc: VP16 counterscreen qHTS for inhibitors of ROR gamma transcriptional activity; 310,000 compounds, 3.5% hits; Drosophila S2 Gal4-VP16 UAS-luciferase, luminescence, 20 h; Potency, µM (titrated, usually from 53.6 µM), hits mostly inhibitors;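 further: Gal4-VP16 expression switched on by copper sulfate through the metallothionein promoter; nearly all actives have a fitted effect of over 50% in size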
RORgamma inh: qHTS for inhibitors of ROR gamma transcriptional activity | Potency, µM (doses to about 53.6 µM), usual class: inhibitors | 310,000 compounds, 5.4% hits | AID 2551, 2010 | Drosophila S2 Gal4-RORgamma UAS-luciferase reporter, 20 h; further: nearly all actives have a fitted effect of over 60% in size
Target sequence (P51450 whole entry, looked up, the tested form may be a part): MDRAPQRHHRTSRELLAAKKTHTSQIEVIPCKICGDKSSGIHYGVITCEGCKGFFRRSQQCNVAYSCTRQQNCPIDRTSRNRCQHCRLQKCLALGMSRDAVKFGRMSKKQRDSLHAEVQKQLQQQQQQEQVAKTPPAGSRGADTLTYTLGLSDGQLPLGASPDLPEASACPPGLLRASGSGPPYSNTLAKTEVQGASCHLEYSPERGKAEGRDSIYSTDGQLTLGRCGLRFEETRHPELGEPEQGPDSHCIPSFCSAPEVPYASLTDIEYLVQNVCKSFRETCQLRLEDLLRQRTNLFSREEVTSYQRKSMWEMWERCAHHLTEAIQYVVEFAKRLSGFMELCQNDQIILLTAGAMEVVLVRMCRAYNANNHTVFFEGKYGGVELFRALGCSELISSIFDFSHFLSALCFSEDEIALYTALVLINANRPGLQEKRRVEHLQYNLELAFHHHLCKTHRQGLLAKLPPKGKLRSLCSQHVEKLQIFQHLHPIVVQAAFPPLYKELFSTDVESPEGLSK
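Drosophila Schneider cells stably carrying a metallothionein-driven Gal4 DBD–ROR gamma fusion and a UAS-Photinus luciferase reporter were exposed to compound for 1 hr, then induced with copper sulfate (700 uM final) for 20 hr at ambient temperature before luminescence reading.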
KB-3-1 tox: qHTS assay for MDR1-selective chemotherapeutics: Primary screen using the parental adenocarcinoma cell KB-3-1; KB-3-1 viability, CellTiter-Glo ATP luminescence, 72 h; Potency, µM (highest dose often 46.1 µM), usual class: cytotoxic; 400,000 compounds, 1.4% hits; AID 1347075, 2019; further: nearly all actives have a fitted effect of over 60% in size
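Parental KB-3-1 viability, qHTS format: 72 h compound exposure, 37 °C; CellTiter-Glo; media-only wells and DMSO plates as controls; concentration-effect fits on corrected data.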
KB-V1 MDR tox: qHTS assay for MDR1-selective chemotherapeutics: Primary screen using the drug-selected MDR subline cells KB-V1 | KB-V1 MDR cells viability, CellTiter-Glo, 72 h | Potency, µM (series often up to 46.1 µM), most hits filed as cytotoxic | 400,000 compounds, 3.4% hits | AID 1347076, 2019; further: nearly all actives have a fitted effect of over 60% in size
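qHTS viability screen in drug-selected KB-V1 MDR cells: 72 h compound treatment at 37 degrees C, ATP luminescence end point.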
MCF10A rereplic: A quantitative high throughput screen for small molecules that induce DNA re-replication in MCF 10a normal breast cells | MCF 10A DNA re-replication, Hoechst nuclear intensity, 48 h | Potency, µM (doses to about 46.1 µM), most hits filed as activators | 350,000 compounds, 2.9% hits | AID 624296, 2012; further: nearly all actives have a fitted effect of over 50% in size
SW480 rereplic: A quantitative high throughput screen for small molecules that induce DNA re-replication in SW480 colon adenocarcinoma cells; 340,000 compounds, 1.8% hits; SW480 DNA re-replication, Hoechst DNA content imaging, 48 h; Potency, µM (titrated, usually from 46.1 µM), hits mostly activators; further: nearly all actives have a fitted effect of over 55% in size
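Image-based read-out: total Hoechst fluorescence of nuclei (405 nm excitation, 500-530 nm emission), with hits raising the fraction of high-intensity nuclei. SW480 colon cells incubated 48 hr with compounds at 37 C.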
Numbers stand for hits; . = inactive; ? = inconclusive; / = no result shown; [ ] = another dose, or the depositor's remark. The list is not random: actives were taken first. Their share in the collection is about 10%. The call rests on the fitted dose curve; in most records, active means well fitted curve in the direction sought with a large enough effect; inconclusive means small, poorly fitted or top-dose-only effect, or another doubt; inactive means no such curve, though single readings can be large; an effect the other way counts as inactive or inconclusive.

SMILES	Gal4-VP16 FLuc	RORgamma inh	KB-3-1 tox	KB-V1 MDR tox	MCF10A rereplic	SW480 rereplic
COc1ccc(NC(=O)c2sc3nc(-c4cccnc4)ccc3c2N)cc1OC	.	.	.	.	15µM	?
COc1ccccc1Nc1ncnc2c1c(C)c(C)n2CCCN(C)C	.	.	.	.	?	21µM
O=C(C1CCCN(S(=O)(=O)c2ccccc2[N+](=O)[O-])C1)N1CCCC1 (centres undefined)	.	.	.	11.6µM	.	.
Cc1ccc(N2C(=O)[C@@H]3CSC(c4ccc(Cl)cc4)N3C2=O)cc1 (some centres undefined)	/	/	.	.	/	/
COc1ccc(C(=O)CCN2CCCC(C)C2)cc1 (centres undefined)	?	?	.	.	?	?
CC(NC(=O)COc1ccccc1-c1ccccc1)c1ccccc1 (centres undefined)	.	.[10 µM]	.	.	4.6µM	.
O=C(Nc1ccc(F)cc1)C(Sc1nc2ccccc2[nH]1)c1ccccc1 (centres undefined)	.	?	?	?	12µM	?
CC1=Nc2cc(C(=O)O)ccc2Sc2ccc(Br)cc21	.	.	.	.	?	.
Nc1c(C(=O)CSc2nc3ccccc3o2)c(=O)[nH]c(=O)n1C1CC1	/	/	1.3µM	.	?	.
COc1ccccc1OCC(=O)NNc1c2ccccc2nc2ccccc12	0.79µM	1.6µM	.	?	.	?
CCCN(C(=O)c1c(C)oc2ncnc(N3CCOCC3)c12)c1ccc(Cl)c(Cl)c1	/	/	.	.	/	/
Cc1cccc(NC(=O)c2sc(-n3nc(C)c(CCC(C)C)c3C)nc2C)c1	/	/	.	.	/	/
CCCOC(=O)c1ccc(OCC(O)Cn2c(C)nc3ccccc32)cc1 (centres undefined)	3.16µM	?	.	?	.	.
COc1ccc([C@H]2CC(=O)C=C(c3ccc4ncccc4c3)C2)cc1	/	/	?	.	.	?
CN(C)c1ccc(/C=C/C(=O)c2ccc(O)cc2)cc1	/	/	?	.	?	18µM
CC1CCC(C(C)C)C(OC(=O)Cn2c(-c3ccc(F)cc3)[n+](C)c3ccccc32)C1 (centres undefined)	7.1µM	?	?	.	?	16µM
Cc1cc2c(cc1C)C(c1ccccc1F)CC(=O)N2 (centres undefined)	.	.	5.8µM	?	.	?
CC(=O)N1CCN(c2ccccc2NC(=O)c2cccs2)CC1	.	.	.	.	.	.
Cc1ccc(S(=O)(=O)Nc2ccccc2N=Cc2ccc([N+](=O)[O-])cc2[N+](=O)[O-])cc1	/	/	.	.	?	?
COc1ccc(C(=O)C[n+]2cccc3cc(Cl)ccc32)cc1	/	/	?	.	/	/
C/C(=N\Nc1nc(C)c(C)s1)c1ccc([N+](=O)[O-])cc1	?	11.2µM	?	?	?	.
Cc1ccc(-c2nc(CS(=O)(=O)CC(=O)N3CCc4ccccc4C3)c(C)o2)cc1	.	?	18.4µM	?	.	.
CN(CC(=O)Nc1ccccc1Sc1ccccc1)Cc1nc2ccccc2c(=O)[nH]1	3.5µM	0.45µM	.	.	?	?
CN1CCN(C(=O)c2cc(COc3c(F)cccc3F)on2)CC1c1ccccc1 (centres undefined)	7.1µM	7.1µM	?	.	.	.
COc1cc2[nH]c(=S)n(Cc3ccco3)c(=O)c2cc1OC	?	11µM	.	?	.	.
SMILES	Gal4-VP16 FLuc	RORgamma inh	KB-3-1 tox	KB-V1 MDR tox	MCF10A rereplic	SW480 rereplic
Cc1ccc(S(=O)(=O)N2CCN(c3ccc([N+](=O)[O-])c4cccnc34)CC2)cc1	.	?	.	?	?	.
COc1ccc2nc(SCC(=O)Nc3ccccc3C#N)[nH]c2c1	.	?	.	.	.	.
C[C@]12CC[C@H]3c4ccc(OC[C@H]5CO5)cc4CC[C@H]3[C@H]1CC[C@@H]2O	.[10 µM]	.[10 µM]	/	/	/	/
COC(=O)c1ccc(OCC(=O)c2ccc(O)cc2O)cc1	0.89µM	0.079µM	?	23µM	.	.
COCCNC(=O)C1CCCN(C(=O)C2(c3ccc(Cl)cc3)CCCC2)CC1 (centres undefined)	/	/	.	.	/	/
CCCCc1c(C)c(C#N)c2nc3ccccc3n2c1NCCN(C)C	.	.	.	.	23µM	?
Cc1ccc2nc(NCC(N)=O)nc(-c3ccccc3)c2c1	.	.	.	.	?	18µM
Cc1nnc(Sc2cc(NCCO)c([N+](=O)[O-])c3nonc23)s1	?	3.16µM	.	?	?	.
O=[N+]([O-])c1ccc(N=Nc2ccc(O)cc2O)cc1	0.63µM	?	?	.	?	?
O=C1C(c2ccncc2)N(CCC2=CCCCC2)C(=O)CN1C1CCCCC1 (centres undefined)	.	.	.	11µM	.	.
C[C@H](NC(c1cccc2nc(O)c(O)nc12)P(=O)(O)O)c1ccc(Br)cc1 (some centres undefined)	.	.	/	/	/	/
Oc1[nH]c2ccc(Br)cc2c1N=NC(=S)NCC1CCCO1 (centres undefined)	?	1.41µM	?	.	.	.
CC1CCC2(CC1)C(Nc1cccc(Cl)c1)=NC(=S)N2CC#N (centres undefined)	3.16µM	3.55µM	.	.	.	.
Cc1ccc(C(c2nnnn2C(C)(C)C)N2CCC(C)CC2)cc1 (centres undefined)	.	?	.	?	.	.
CCC1CCCCN1C(=S)NC(=O)c1cc(S(=O)(=O)N2CCOCC2)ccc1C (centres undefined)	3.98µM	2.24µM	.	?	.	?
O=S(=O)(c1ccc(Oc2ccccc2)cc1)N1CCOCC1	.	.	.	.	.	.
O=c1[nH]c2cc3c(cc2cc1CN(Cc1cccnc1)Cc1nnnn1Cc1ccco1)OCCO3	.	.	.	.	.	.
CCCc1c(C(=O)N/N=C/c2sccc2C)nnn1-c1nonc1N	5.62µM	?	.	.	?	.
CCCc1c(-c2ccc(Cl)cc2)ncn1Cc1ccccc1OC	/	/	16µM	18µM	/	/
CCC(C)NC(=O)CCc1c(C)nc2cc(-c3ccc(OC)cc3OC)nn2c1C (centres undefined)	/	/	.	.	/	/
CN(N)C(=S)Nc1ccc(F)cc1	.	.	.	.	.	.
CCOC(=O)C1=C(C)Nc2ccc(C)cc2S1	.	.	.	.	.	.
CCN1CCN(CC(=O)Nc2cc(S(=O)(=O)N3CCCCC3)ccc2Cl)CC1	/	/	.	.	?	.
Cc1cc(C)c2nc(NC(=O)c3ccc(OCC4CCCO4)cc3)sc2c1 (centres undefined)	.	1µM	.	.	.	.
C=CCOc1ccc2nc(NC(=O)OC)[nH]c2c1	.	?	0.65µM	1.2µM	1.5µM	1.3µM
O=C(O)c1ccc2c(c1)C1C=CCC1C(c1cc3c(cc1Br)OCO3)N2 (centres undefined)	.	.	.	.	?	.
COc1ccc2nc(SCC(=O)NC3CCCCC3)[nH]c2c1	.	.	.	.	.	.
CCCn1c(C)nc2c(NCCCN3CCCCC3C)nc(C)nc21 (centres undefined)	.	.	/	/	/	/
[O-]/C(=C(\C(=S)Nc1cccc2ccccc12)[n+]1ccccc1)c1ccc(Cl)s1	?	20µM	.	.	?	.
CCOc1ccc2c(c1)C(C)=CC(C)(C)N2S(=O)(=O)c1ccc(NC(C)=O)cc1	.	.	1.6µM	1.3µM	?	?

Screening results: PubChem BioAssay, National Center for Advancing Translational Sciences (NCATS)
